Reference: PubChem BioAssay (NCI)
The panel holds about 79,000 compounds, 15% with a hit somewhere; the sample as a whole holds those more often. Calls of active or inactive are those of the source. Cut-off read from the data, not from the text of the source: active = growth inhibition above about 70%; inactive = the rest.

What was measured:
[1] = NCI Yeast Anticancer Drug Screen. Data for the rad52 strain (AID 147);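 note: 0% = growth of vehicle-treated control cultures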; conditions: S. cerevisiae rad52 mutant growth inhibition, stronger effect = higher value
How it was run: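 Screen used a yeast mutant impaired in DNA repair. After compound exposure, growth was measured. Values reflect inhibition compared with vehicle-treated cells.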

[2] = NCI Yeast Anticancer Drug Screen. Data for the wt1 strain (AID 149);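 note: 0% = growth of vehicle-treated wt1 cultures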; conditions: S. cerevisiae wt1 strain (SPY 50644) growth inhibition, stronger effect = higher value
How it was run: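 Using yeast strain wt1, compound-induced growth inhibition was determined against vehicle-treated cultures.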

[3] = NCI Yeast Anticancer Drug Screen. Data for the rad50EPP+ strain (AID 151);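 note: 0% = growth of vehicle-treated control cultures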; conditions: S. cerevisiae rad50 mutant strain, stronger effect = higher value
How it was run: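 Exposing the rad50EPP+ strain to each compound, growth was compared with vehicle-only cultures to give inhibition.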

[4] = NCI Yeast Anticancer Drug Screen. Data for the mgt1 strain (AID 153); conditions: S. cerevisiae mgt1 mutant growth inhibition, stronger effect = higher value
How it was run: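 Genetically defined yeast (mgt1) treated with compound; inhibition of growth expressed against vehicle-treated controls.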

[5] = NCI Yeast Anticancer Drug Screen. Data for the rad50 strain (AID 155);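 note: 0% = growth of vehicle-only cultures of the same strain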; conditions: S. cerevisiae rad50 strain growth inhibition, stronger effect = higher value
How it was run: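 Relative growth inhibition (compound vs vehicle) was measured in yeast with a defined repair-gene alteration.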

[6] = NCI Yeast Anticancer Drug Screen. Data for the mec2-1 strain (AID 157); conditions: S. cerevisiae mec2-1 strain, stronger effect = higher value
How it was run: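 Readout is yeast growth inhibition, normalised to vehicle-treated controls, in the mec2-1 strain exposed to compound.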

[7] = NCI Yeast Anticancer Drug Screen. Data for the rad14 strain (AID 159);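 note: 0% = growth of vehicle-treated control cultures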; conditions: S. cerevisiae rad14 strain growth inhibition, stronger effect = higher value
How it was run: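 Screen for anticancer potential: a yeast strain altered in DNA damage repair is grown with compound, and reduced growth is quantified against vehicle controls.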

[8] = NCI Yeast Anticancer Drug Screen. Data for the CLN2oe strain (AID 163);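 note: 0% = growth of vehicle-only control cultures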; conditions: S. cerevisiae CLN2oe strain, stronger effect = higher value
How it was run: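 Values reflect how much compound exposure reduced yeast growth, referenced to vehicle-exposed cells. Assay organism is a strain with a defined genetic change affecting cell-cycle control.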

[9] = NCI Yeast Anticancer Drug Screen. Data for the bub3 strain (AID 167); conditions: S. cerevisiae bub3 mutant strain, stronger effect = higher value
How it was run: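 Screening used yeast with an engineered genetic alteration affecting cell cycle control. Compound-exposed cultures were compared with vehicle cultures, and reduced growth was taken as inhibition.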

[10] = NCI Yeast Anticancer Drug Screen. Data for the wt2 strain (AID 169);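 note: 0% = growth of vehicle-treated yeast cultures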; conditions: S. cerevisiae wt2 strain growth inhibition, stronger effect = higher value
How it was run: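 Values express reduction in yeast growth under compound treatment, referenced to vehicle-treated cells.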

[11] = NCI Yeast Anticancer Drug Screen. Data for the mlh1 strain (AID 171);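 note: 0% = growth of vehicle-treated control cultures of the same strain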; conditions: S. cerevisiae mlh1 strain growth inhibition, stronger effect = higher value
How it was run: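 Steps: expose the defined-mutant yeast strain to compound; expose a parallel culture to vehicle; measure growth; express compound effect as inhibition relative to the vehicle culture.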

[12] = NCI Yeast Anticancer Drug Screen. Data for the sgs1 strain (AID 173);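 note: 0% = growth of vehicle-only control cultures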; conditions: S. cerevisiae sgs1 mutant, stronger effect = higher value
How it was run: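 Treat defined-mutant yeast with compound; measure growth; calculate inhibition relative to vehicle-treated cells.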

[13] = NCI Yeast Anticancer Drug Screen. Data for the mlh1 rad18 strain (AID 175); conditions: S. cerevisiae mlh1 rad18 strain growth inhibition, stronger effect = higher value
How it was run: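 Test agents were incubated with a yeast strain of defined genotype (DNA damage repair defect). Inhibition of growth was derived by comparison with vehicle-exposed cultures.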

[14] = NCI Yeast Anticancer Drug Screen. Data for the rad18 strain (AID 177); conditions: S. cerevisiae rad18 mutant growth inhibition, stronger effect = higher value
How it was run: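 A genetically defined yeast mutant impaired in DNA damage repair was treated with test compounds, then its growth was measured against cultures receiving vehicle alone.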

[15] = at 5.0 µM (retest, dose inferred, filed as 0.5)
[16] = at 50.0 µM (retest, dose inferred, filed as 5.0)

Measured: growth inhibition

CCCC/C=C/C(C)(C(=O)OCC)C(=O)OCC
active: [13]; [16] 81% | [13]; at 50.0 µM 70.2%
inactive: [1]; at 1.2 µM -5% | [1]; at 3.7 µM -5% | [1]; at 11.0 µM -1% | [1]; at 33.0 µM 4% | [1]; at 100.0 µM 22% | [2]; at 1.2 µM -5% | [2]; at 3.7 µM -5% | [2]; at 11.0 µM -5% | [2]; at 33.0 µM -7% | [2]; at 100.0 µM 3% | [3]; at 1.2 µM -3% | [3]; at 3.7 µM 0% | [3]; at 11.0 µM 4% | [3]; at 33.0 µM 9% | [3]; at 100.0 µM 16% | [4]; at 1.2 µM -4% | [4]; at 3.7 µM -4% | [4]; at 11.0 µM -4% | [4]; at 33.0 µM -2% | [4]; at 100.0 µM 16% | [5]; at 1.2 µM -6% | [5]; at 3.7 µM -5% | [5]; [15] 10% | [5]; at 11.0 µM -1% | [5]; at 33.0 µM 0% | [5]; [16] 8% | [5]; at 50.0 µM -6.4% | [5]; at 100.0 µM 19% | [6]; at 1.2 µM -2% | [6]; at 3.7 µM -4% | [6]; [15] 3% | [6]; at 11.0 µM -1% | [6]; at 33.0 µM 5% | [6]; [16] 16% | [6]; at 50.0 µM 26.9% | [6]; at 100.0 µM 25% | [7]; at 1.2 µM -5% | [7]; at 3.7 µM -5% | [7]; at 11.0 µM -1% | [7]; at 33.0 µM 3% | [7]; at 100.0 µM 15% | [8]; at 1.2 µM -3% | [8]; at 3.7 µM -7% | [8]; at 11.0 µM -8% | [8]; at 33.0 µM -1% | [8]; at 100.0 µM 12% | [9]; at 1.2 µM -6% | [9]; at 3.7 µM -5% | [9]; [15] -2% | [9]; at 11.0 µM -6% | [9]; at 33.0 µM -1% | [9]; [16] 12% | [9]; at 50.0 µM 67.8% | [9]; at 100.0 µM 19% | [10]; at 1.2 µM -4% | [10]; at 3.7 µM -4% | [10]; at 11.0 µM -6% | [10]; at 33.0 µM -4% | [10]; at 100.0 µM 14% | [11]; at 1.2 µM -4% | [11]; at 3.7 µM -3% | [11]; at 11.0 µM -1% | [11]; at 33.0 µM 5% | [11]; at 100.0 µM 29% | [12]; at 1.2 µM -3% | [12]; at 3.7 µM -1% | [12]; at 11.0 µM 3% | [12]; at 33.0 µM 6% | [12]; at 100.0 µM 38% | [13]; [15] 11% | [14]; at 1.2 µM -4% | [14]; at 3.7 µM 1% | [14]; at 11.0 µM 6% | [14]; at 33.0 µM 13% | [14]; at 100.0 µM 35%
